# In the library only some 1.2% were active in any assay of this set; here they are far more common.
# RGS7-Gao = RGS7-Galphao binding modulators, primary screen, biochemical, multiplexed bead flow cytometry; Guanine nucleotide-binding protein G(o) subunit alpha (Homo sapiens), P09471; actives lie on both sides; binding response (% of control), % at 10 µM; 220,000 tested, 0.35% active; AID 1439, 2008; in the data active means binding response below about 49% or above about 150%; inconclusive means no clear call, values can overlap the other calls; inactive means in between;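 further: fluorescent Galphao held in activated GDP-AlF4 state binding bead-coupled RGS7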
# Target sequence (P09471 whole entry, looked up): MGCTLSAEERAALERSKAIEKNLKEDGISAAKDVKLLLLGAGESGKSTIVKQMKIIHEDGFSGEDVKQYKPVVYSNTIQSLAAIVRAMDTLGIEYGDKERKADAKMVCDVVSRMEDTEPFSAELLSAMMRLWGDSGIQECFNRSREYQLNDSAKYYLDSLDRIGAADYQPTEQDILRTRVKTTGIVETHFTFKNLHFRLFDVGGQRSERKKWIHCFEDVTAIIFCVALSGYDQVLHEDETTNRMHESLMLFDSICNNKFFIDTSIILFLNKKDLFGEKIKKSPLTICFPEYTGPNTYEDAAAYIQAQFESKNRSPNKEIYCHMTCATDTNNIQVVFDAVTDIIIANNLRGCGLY
# GSH bead fluor = compound fluorescence on glutathione beads, profiling panel, artefact control, biophysical, 488/530 nm, flow cytometry. 190,000 tested, 0.25% active. fluorescence (KMESF) at 10 µM. GSH beads flow cytometry, compound fluorescence 488/530 nm; hits give high values. AID 1776, 2009; in the data active means fluorescence above about 89;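 further: glutathione beads carrying GST-tagged Bcl family fusion proteins plus one bare bead set; values are compound well signal with DMSO vehicle wells as background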
# RGS8-Gao = RGS8-Galphao binding modulators, primary screen, biochemical, multiplexed bead flow cytometry | actives lie on both sides | response (percent of control binding), % at 10 µM | 220,000 tested, 0.34% active | AID 1423, 2008; in the data active means response below about 60% or above about 140%; inactive means in between;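 further: Galphao activated as the GDP aluminium fluoride complex binding bead-coupled RGS8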
# RGS16-Gao = modulators of RGS16 binding to Galphao, primary screen, biochemical, human proteins, multiplexed bead flow cytometry; Regulator of G-protein signaling 16 (Homo sapiens) + Guanine nucleotide-binding protein …; bead-based flow cytometry RGS16-Galphao binding, fluorescence; actives lie on both sides; binding response (% of control), % at 10 µM; 220,000 tested, 0.38% active;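 further: Galphao activated by GDP with aluminum fluoride before binding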
# Target sequence (O15492 whole entry, looked up): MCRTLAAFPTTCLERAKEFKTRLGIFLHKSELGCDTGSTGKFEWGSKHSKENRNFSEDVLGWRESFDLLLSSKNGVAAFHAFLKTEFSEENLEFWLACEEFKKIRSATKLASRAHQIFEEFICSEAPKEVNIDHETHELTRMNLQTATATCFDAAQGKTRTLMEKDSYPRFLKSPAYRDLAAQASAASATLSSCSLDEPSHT
# Target sequence (P09471 whole entry, looked up): as the sequence (P09471 whole entry, looked up) above
# Avidin fluor = green autofluorescence of compounds with avidin beads – biophysical, 488/530 nm, flow cytometry, artefact control, profiling panel; fluorescence (KMESF) at 10 µM; compound fluorescence 488/530 nm; hits give high values; 220,000 tested, 0.38% active; in the data active means fluorescence above about 47
# RGS4-Gao reg = modulators of RGS4 binding to Galphao, primary screen, biochemical, multiplexed bead flow cytometry; Guanine nucleotide-binding protein G(o) subunit alpha (Homo sapiens), P09471; actives lie on both sides; binding response (% of control), % at 10 µM; 220,000 tested, 0.33% active; in the data active means binding response below about 49% or above about 150%; inactive means in between;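 further: fluorescent Galphao activated with aluminum fluoride binding bead-coupled RGS4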
# RGS-Gao = modulators of RGS–Galpha-o binding, primary screen, biochemical, multiplexed beads, flow cytometry, RGS4/7/8/16/19. shares compounds with RGS16-Gao. multiplexed bead flow cytometry. RGS4–Galpha-o binding response, % at 10 µM. 1,600 tested, 99% active. AID 1504, 2009;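 further: fluorescently labeled Galpha-o bound to GDP with aluminium fluoride binding biotinylated RGS beads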
# Avidin counter = disruption of biotin probe capture by avidin, counter-screen for RGS protein interaction modulators, biochemical, flow cytometry, bead-based; inhibition, % at 10 µM; shares compounds with RGS16-Gao; 1,700 tested, under 10 active; streptavidin beads, fluorescein-biotin binding;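 active means inhibition above 50%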;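 further: median green fluorescence of gated singlet beads compared with DMSO control wells; 0% = DMSO wells and 100% = complete loss of bead fluorescence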
# RGS8-Gao confirm = RGS8-Galphao binding modulators, confirmation, biochemical, multiplexed bead flow cytometry, single concentration. 1,700 tested, 3% active. binding response (% of control), % at 10 µM. bead-based flow cytometry RGS8-Galphao binding, fluorescence; actives lie on both sides. shares compounds with RGS16-Gao; in the data active means binding response below about 72% or above about 130%; inactive means in between;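 further: Galphao activated as GDP AlF4 complex before binding bead RGS8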
# RGS7-Gao single = RGS7-Galphao binding modulators, confirmation, biochemical, multiplexed bead flow cytometry, single concentration; response (percent of control binding), % at 10 µM; bead-based flow cytometry RGS7-Galphao binding; actives lie on both sides; AID 1837, 2009; 1,700 tested, 7.8% active; shares compounds with RGS16-Gao; in the data active means response below about 75% or above about 130%; inactive means in between;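 further: fluorescent Galphao activated with GDP and aluminum fluoride binding bead-coupled RGS7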
# RGS16-Gao single = modulators of RGS16-Galphao protein binding, confirmation, biochemical, single concentration, multiplexed bead flow cytometry; shares compounds with RGS16-Gao; bead-based flow cytometry; actives lie on both sides; response (% of control binding), % at 10 µM; 1,700 tested, 4% active; AID 1838, 2009; in the data active means response below about 74% or above about 130%; inactive means in between;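 further: Galphao activated as the GDP aluminium fluoride complex binding bead-coupled RGS16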
# RGS4-Gao confirm = modulators of RGS4-Galphao protein binding, confirmation, biochemical, single concentration, multiplexed bead flow cytometry; actives lie on both sides; 1,700 tested, 4% active; shares compounds with RGS16-Gao; binding response (% of control), % at 10 µM; AID 1840, 2009; in the data active means binding response below about 74% or above about 130%; inactive means in between
# RGS19-Gao conf = regulators of RGS19-Galphao binding, confirmation, biochemical, single point, multiplexed bead flow cytometry | shares compounds with RGS16-Gao | bead-based flow cytometry RGS19-Galphao binding; actives lie on both sides | response (percent of control binding), % at 10 µM | 1,700 tested, 5% active | AID 1841, 2009; in the data active means response below about 50% or above about 160%; inactive means in between;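 further: 100% = no compound control and 0% = blank background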
# Starred values were filed as active, the others as inactive; ? = inconclusive; nt = no result given; [ ] = dose if it differs, or a comment. Unless noted, how the calls were made is not given here.
SMILES,RGS7-Gao,GSH bead fluor,RGS8-Gao,RGS16-Gao,Avidin fluor,RGS4-Gao reg,RGS-Gao,Avidin counter,RGS8-Gao confirm,RGS7-Gao single,RGS16-Gao single,RGS4-Gao confirm,RGS19-Gao conf
COc1cc(/C=N/N(C)c2ccccc2)ccc1O,98.3,4,99.8,100.8,8,98.3,nt,nt,nt,nt,nt,nt,nt
CN1CCN(CCC(=O)Nc2ccc(Br)cc2)CC1,98.8,16,99.6,102.5,11,99.7,nt,nt,nt,nt,nt,nt,nt
CC(=O)c1cccc(NS(=O)(=O)c2ccc(N/C=C\C(=O)c3ccc(C)cc3)cc2)c1,264.4*[activator],12,89.7,114.4,25,138.1,138.1*,nt,nt,nt,nt,nt,nt
CCOC(=O)c1cccc(NC(=O)Cn2c(CC(=O)NC)nc3ccccc32)c1,115.7,10,122.0,191.0*[activator],18,171.5*[activator],nt,-2.0,102.0,109.4,105.3,104.9,117.2
CN(C)S(=O)(=O)Oc1cccc(C(=O)Nc2ccc([N+](=O)[O-])cc2)c1,101.6,15,103.7,102.2,13,104.8,nt,nt,nt,nt,nt,nt,nt
CCC(OC(=O)c1cc2sccc2n1C)C(=O)NCC1CCCO1 (stereo unspecified),161.1*[activator],43,106.5,203.3*[activator],47*,190.0*[activator],nt,-1.1,101.4,95.2,98.9,99.1,106.3
O=C1OCC2OC(O)C(O)C(O)C2OC(=O)c2cc(O)c(O)c(O)c2-c2c(O)c(O)c3oc(=O)c4c(c(O)c(O)c5oc(=O)c2c3c54)-c2c1cc(O)c(O)c2O (stereo unspecified),?,nt,36.5*,66.1,5,48.3*,nt,0.3,37.1*,31.7*,75.2,47.2*,101.8
Nc1nc(SCC(=O)Nc2ccccc2)[nH]c(=O)c1-c1ccccc1,nt,36,nt,nt,nt,nt,nt,0.4,97.8,95.7,100.7,98.6,106.0
COc1ccc(CNC(=O)CN(Cc2ccccc2)C(=O)c2csnn2)cc1,94.3,37,97.8,99.1,14,96.2,nt,nt,nt,nt,nt,nt,nt
O=C(N/N=C/c1cn(-c2ccccc2)nc1-c1cccnc1)c1cccnc1,174.1*[activator],11,103.2,104.3,62*,112.0,112.0*,0.6,100.4,104.9,102.6,101.2,106.5
Cc1ccc(C(=O)O)cc1NC(=S)NC(=O)c1ccc([N+](=O)[O-])c(C)c1,?,15,99.1,103.6,13,101.4,nt,nt,nt,nt,nt,nt,nt
CCC(C)NS(=O)(=O)c1ccc(OCC(=O)Nc2ccc3c(c2)OCO3)cc1 (stereo unspecified),94.2,13,100.4,96.4,12,90.6,nt,nt,nt,nt,nt,nt,nt
CC1CCN(CCCn2c(SCC(=O)Nc3ccccc3Cl)nc3ccccc3c2=O)CC1,126.8,15,145.0*[activator],265.4,11,119.5,119.5*,-0.1,101.9,106.3,102.7,102.6,104.3
Cc1nn(Cc2ccc(F)cc2)c2sc(C(=O)Nc3ccccc3N3CCOCC3)cc12,90.8,7,82.8,15.3*,6,88.9,88.9*,-0.2,98.3,92.2,99.1,98.4,96.6
O=C(CN1C(=O)COc2ccccc21)N(Cc1ccc2c(c1)OCO2)CC1CCCO1 (stereo unspecified),98.2,25,103.6,105.0,5,105.9,nt,nt,nt,nt,nt,nt,nt
CCCCc1c(O)nc(SCC(=O)c2ccccc2)n(-c2ccccc2)c1=O,?,nt,101.6,108.6,6,107.5,nt,nt,nt,nt,nt,nt,nt
O=C1NC(=O)/C(=C/c2cccc(O)c2)N1,nt,nt,nt,nt,nt,nt,nt,-1.0,98.0,94.9,97.7,97.9,94.7
O=C(N/N=C/c1cccc(OC(=O)c2ccco2)c1)c1ccc(F)cc1,100.5,7,103.0,102.2,4,102.2,nt,nt,nt,nt,nt,nt,nt
O=C(NCC1CCCO1)c1ccc(COc2ccccc2Br)cc1 (stereo unspecified),96.0,12,84.2,34.0,2,93.5,nt,nt,nt,nt,nt,nt,nt
CCOC(=O)c1c(C)oc2ccc(NS(=O)(=O)c3cccs3)cc12,99.5,15,98.5,95.0,14,103.4,nt,nt,nt,nt,nt,nt,nt
COc1ccc(CNC(=O)CN(CC2CCCO2)C(=O)CNS(=O)(=O)c2ccc(C)cc2)cc1 (stereo unspecified),99.3,13,99.2,103.0,15,94.7,nt,nt,nt,nt,nt,nt,nt
COc1ccc2[nH]c(=O)c(CN(C(=O)c3cccnc3)c3ccccc3C)cc2c1,?,nt,142.0*[activator],280.3*[activator],118*,306.8*[activator],nt,0.6,95.9,56.1*,72.7*,72.1*,39.2*
CCC(C)(C)NC(=O)C(c1cccn1C)N(C(=O)Cn1nnc2ccccc21)c1ccccc1OC (stereo unspecified),79.2,16,68.1,24.4*,5,76.9,76.9*,-1.4,96.8,48.4*,78.7,59.9*,59.2
CN1CCN(CCCNC(=O)c2ccc3c(c2)N(Cc2ccccc2)CCS3)CC1,134.2,25,145.2*[activator],140.4,3,142.1,142.1*,-0.3,101.8,105.2,102.3,102.4,105.3
COc1ccccc1N1CCN(S(=O)(=O)CC23CCC(CC2=O)C3(C)C)CC1 (stereo unspecified),17.1*,30,14.9*,14.4*,0,23.3*,nt,-0.4,98.8,100.9,98.4,95.6,70.5
CC(O)CNCCCCOc1ccc(OCc2ccccc2)cc1 (stereo unspecified),?,15,97.9,101.3,8,101.1,nt,nt,nt,nt,nt,nt,nt
COc1ccccc1-n1cnnc1SCC(=O)c1ccc[nH]1,-11.1*,29,10.0*,-33.6*,-4,-30.0*,nt,0.1,95.7,96.2,97.2,98.7,85.0

# Compound activity as filed in PubChem BioAssay.
